# According to PubChem BioAssay (NCATS):
# Results filed as inconclusive are left out. A call without a number means that no potency is given here. Values without a mark were called inactive. Activity calls are given as the source filed them. The call rests on the fitted dose curve; in most records, active means well fitted cell-killing curve with a large enough effect; inconclusive means small, poorly fitted or top-dose-only effect, or effect the other way; inactive means no such curve, though single readings can be large or run the other way.
# Columns and labels:
# [1] = Quantitative High-Throughput drug screen in 47 multiple myeloma cell lines against the NCATS MIPE library collection: KMS28PE_JCRB cell viability assay (AID 1918983); further: nearly all actives have a fitted effect of over 35% in size; further: potency means the concentration at half of the fitted maximal effect
# Procedure, shortened: (§1)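 Myeloma cells (500/well) treated with MIPE 4.0 compounds for 48 h at 37 °C, 5% CO2. Viability read as ATP via CellTiter-Glo luminescence after 5 min at RT; DMSO-only wells = 100%, media-only = 0% viability.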
# [2] = Quantitative High-Throughput drug screen in 47 multiple myeloma cell lines against the NCATS MIPE library collection: L363_DSMZ cell viability assay (AID 1918984); further: nearly all actives have a fitted effect of over 40% in size; further: potency means the concentration at half of the fitted maximal effect
# Procedure, shortened: as §1
# [3] = Quantitative High-Throughput drug screen in 47 multiple myeloma cell lines against the NCATS MIPE library collection: OCIMY7_PLB cell viability assay (AID 1918987); conditions: OCI-MY7 myeloma viability, CellTiter-Glo ATP, 48 h; viability (% of DMSO): at 45.8 µM (top of the series); further: nearly all actives have a fitted effect of over 65% in size; further: potency means the concentration at half of the fitted maximal effect
# Procedure, shortened: as §1
# [4] = Quantitative High-Throughput drug screen in 47 multiple myeloma cell lines against the NCATS MIPE library collection: OPM1_PLB cell viability assay (AID 1918989); further: nearly all actives have a fitted effect of over 40% in size; further: potency means the concentration at half of the fitted maximal effect
# Procedure, shortened: as §1
# [5] = Quantitative High-Throughput drug screen in 47 multiple myeloma cell lines against the NCATS MIPE library collection: U266_ATCC cell viability assay (AID 1919864); further: nearly all actives have a fitted effect of over 35% in size; further: potency means the concentration at half of the fitted maximal effect
# Procedure, shortened: as §1
# [6] = Quantitative High-Throughput drug screen in 47 multiple myeloma cell lines against the NCATS MIPE library collection: XG6_PLB cell viability assay (AID 1919865); further: nearly all actives have a fitted effect of over 40% in size; further: potency means the concentration at half of the fitted maximal effect
# Procedure, shortened: as §1
# [7] = Quantitative High-Throughput drug screen in 47 multiple myeloma cell lines against the NCATS MIPE library collection: XG1_PLB cell viability assay (AID 1919866); further: nearly all actives have a fitted effect of over 35% in size; further: potency means the concentration at half of the fitted maximal effect
# Procedure, shortened: as §1
# [8] = Quantitative High-Throughput drug screen in 47 multiple myeloma cell lines against the NCATS MIPE library collection: VP6_DJ cell viability assay (AID 1919867); further: nearly all actives have a fitted effect of over 40% in size; further: potency means the concentration at half of the fitted maximal effect
# Procedure, shortened: as §1
# [9] = Quantitative High-Throughput drug screen in 47 multiple myeloma cell lines against the NCATS MIPE library collection: PE2_PLB cell viability assay (AID 1919869); further: nearly all actives have a fitted effect of over 35% in size; further: potency means the concentration at half of the fitted maximal effect
# Procedure, shortened: as §1
# [10] = Quantitative High-Throughput drug screen in 47 multiple myeloma cell lines against the NCATS MIPE library collection: PCM6_Riken cell viability assay (AID 1919870); further: nearly all actives have a fitted effect of over 30% in size; further: potency means the concentration at half of the fitted maximal effect
# Procedure, shortened: as §1
# [11] = Quantitative High-Throughput drug screen in 47 multiple myeloma cell lines against the NCATS MIPE library collection: RPMI8226_ATCC cell viability assay (AID 1919871); further: nearly all actives have a fitted effect of over 30% in size; further: potency means the concentration at half of the fitted maximal effect
# Procedure, shortened: as §1
# [12] = Quantitative High-Throughput drug screen in 47 multiple myeloma cell lines against the NCATS MIPE library collection: OPM2_DSMZ cell viability assay (AID 1919872); further: nearly all actives have a fitted effect of over 30% in size; further: potency means the concentration at half of the fitted maximal effect
# Procedure, shortened: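 Myeloma cells (500 per well) were exposed to MIPE 4.0 compounds by pin transfer and incubated 48 hours at 37C, 5% CO2. Viability was read as ATP by CellTiter-Glo luminescence, normalised to DMSO (100%) and media-only (0%) wells.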
# [13] = Quantitative High-Throughput drug screen in 47 multiple myeloma cell lines against the NCATS MIPE library collection: KMS11_JCRBsus cell viability assay (AID 1919873); further: nearly all actives have a fitted effect of over 50% in size; further: potency means the concentration at half of the fitted maximal effect
# Procedure, shortened: as §1
# [14] = Quantitative High-Throughput drug screen in 47 multiple myeloma cell lines against the NCATS MIPE library collection: UTMC2_PLB cell viability assay (AID 1919868); conditions: CellTiter-Glo ATP luminescence, 48 h; viability (% of DMSO control): at 45.8 µM (top of the series); further: nearly all actives have a fitted effect of over 55% in size; further: potency means the concentration at half of the fitted maximal effect
# Procedure, shortened: as §1
# [15] = Quantitative High-Throughput drug screen in 47 multiple myeloma cell lines against the NCATS MIPE library collection: LP1_DSMZ cell viability assay (AID 1918982); further: nearly all actives have a fitted effect of over 35% in size
# Procedure, shortened: as §1
# [16] = Quantitative High-Throughput drug screen in 47 multiple myeloma cell lines against the NCATS MIPE library collection: KMS28BM_JCRB cell viability assay (AID 1919874); further: nearly all actives have a fitted effect of over 35% in size; further: potency means the concentration at half of the fitted maximal effect
# Procedure, shortened: as §1
# [17] = Quantitative High-Throughput drug screen in 47 multiple myeloma cell lines against the NCATS MIPE library collection: KMS34_JCRB cell viability assay (AID 1918985); further: nearly all actives have a fitted effect of over 40% in size; further: potency means the concentration at half of the fitted maximal effect
# Procedure, shortened: as §1
# [18] = Quantitative High-Throughput drug screen in 47 multiple myeloma cell lines against the NCATS MIPE library collection: OCIMY5_PLB cell viability assay (AID 1918988); further: nearly all actives have a fitted effect of over 65% in size; further: potency means the concentration at half of the fitted maximal effect
# Procedure, shortened: as §1
# [19] = Quantitative High-Throughput drug screen in 47 multiple myeloma cell lines against the NCATS MIPE library collection: SKMM1_PLB cell viability assay (AID 1919863); conditions: SKMM1 myeloma viability, CellTiter-Glo ATP, 48 h; viability: hits give low values; further: nearly all actives have a fitted effect of over 35% in size; further: potency means the concentration at half of the fitted maximal effect
# Procedure, shortened: as §1
structure (smiles),measurement,setting,value
Cc1ccc(O)c(C(CCN(C(C)C)C(C)C)c2ccccc2)c1 (stereo not drawn),Potency,[1],inactive
same,Potency,[2],inactive
same,Potency,[3],inactive
same,Potency,[4],inactive
same,Potency,[5],inactive
same,Potency,[6],inactive
same,Potency,[7],inactive
same,Potency,[8],inactive
same,Potency,[9],inactive
same,Potency,[10],inactive
same,Potency,[11],inactive
same,Potency,[12],inactive
same,Potency,[13],inactive
COc1ccc(Nc2nccc(NCCO)n2)cc1,Potency,[2],inactive
same,Potency,[4],inactive
same,Potency,[6],inactive
same,Potency,[8],1.66 µM (active)
same,Potency,[14],inactive
CN(N=O)C(=O)N[C@H]1C(O)OC(CO)[C@@H](O)[C@H]1O (stereo partly drawn),Potency,[15],inactive
same,Potency,[2],inactive
same,Potency,[3],inactive
same,Potency,[4],inactive
same,Potency,[6],inactive
same,Potency,[7],inactive
same,Potency,[9],inactive
same,Potency,[10],inactive
same,Potency,[11],inactive
same,Potency,[16],inactive
Cn1cc(C[C@@H](N)C(=O)O)c2ccccc21,Potency,[17],4.57 µM (active)
same,Potency,[18],inactive
same,Potency,[19],7.24 µM (active)
same,Potency,[6],inactive
same,Potency,[7],inactive
same,Potency,[9],inactive
same,Potency,[11],inactive
same,Potency,[12],inactive
same,Potency,[13],inactive
same,Potency,[16],inactive
CCc1nc(-c2cccc(C)c2)c(-c2ccnc(NC(=O)c3ccccc3)c2)s1,Potency,[1],20.9 µM (active)
same,Potency,[2],inactive
same,Potency,[18],16.6 µM (active)
same,Potency,[4],13.2 µM (active)
same,Potency,[19],7.43 µM (active)
same,Potency,[6],20.9 µM (active)
same,Potency,[14],23.5 µM (active)
same,Potency,[9],13.2 µM (active)
same,Potency,[12],18.7 µM (active)
same,Potency,[13],20.9 µM (active)
CC(C)OC(=O)[C@H](C)N[P@](=O)(OC[C@H]1O[C@@H](n2ccc(=O)[nH]c2=O)[C@](C)(F)[C@H]1O)Oc1ccccc1,Potency,[15],inactive
same,Potency,[4],inactive
same,viability,[19],127%
same,Potency,[5],inactive
same,Potency,[10],inactive
same,Potency,[11],inactive
same,Potency,[12],inactive
same,Potency,[13],inactive
CC(=CC(=O)Nc1ccccc1C(=O)O)c1ccc2ccccc2c1,Potency,[1],inactive
same,Potency,[6],7.43 µM (active)
same,Potency,[8],18.7 µM (active)
same,Potency,[9],23.5 µM (active)
same,Potency,[13],inactive
same,Potency,[16],inactive
N#CC(=Cc1ccc(O)c(O)c1)C(=O)NCc1ccccc1,Potency,[1],inactive
same,Potency,[2],3.32 µM (active)
same,Potency,[3],5.9 µM (active)
same,Potency,[4],9.35 µM (active)
same,Potency,[5],26.4 µM (active)
same,Potency,[6],8.33 µM (active)
same,Potency,[8],18.7 µM (active)
same,Potency,[9],14.8 µM (active)
same,Potency,[10],10.5 µM (active)
CC[C@H]1OC(=O)[C@H](C)[C@@H](O[C@H]2C[C@@](C)(OC)[C@@H](O)[C@H](C)O2)[C@H](C)[C@@H](O[C@@H]2O[C@@H](C)C[C@H](N(C)C)[C@@H]2O)[C@](C)(O)C[C@@H](C)C(=O)[C@H](C)[C@@H](O)[C@]1(C)O,Potency,[15],inactive
same,Potency,[2],inactive
same,Potency,[18],inactive
same,Potency,[4],inactive
same,Potency,[7],4.18 µM (active)
same,Potency,[8],inactive
same,Potency,[10],inactive
same,Potency,[12],inactive
same,Potency,[13],inactive
same,Potency,[16],inactive
c1ccc2c(Oc3nc(Nc4ccc(N5CCOCC5)cc4)c4ncn(C5CCCCC5)c4n3)cccc2c1,Potency,[1],inactive
same,Potency,[3],14.8 µM (active)
same,Potency,[18],18.7 µM (active)
same,Potency,[4],inactive
same,Potency,[7],18.7 µM (active)
same,Potency,[8],14.8 µM (active)
same,Potency,[9],inactive
same,Potency,[10],inactive
same,Potency,[11],inactive
same,Potency,[12],inactive
COc1cc(C(=O)NC2CCN(C)CC2)ccc1Nc1ncc2c(n1)N(C1CCCC1)CCC(=O)N2C(C)C,Potency,[2],16.6 µM (active)
same,Potency,[3],14.8 µM (active)
same,Potency,[4],20.9 µM (active)
same,Potency,[5],18.7 µM (active)
same,Potency,[6],4.69 µM (active)
same,Potency,[8],14.8 µM (active)
same,Potency,[9],20.9 µM (active)
same,Potency,[10],18.7 µM (active)
same,Potency,[13],20.9 µM (active)
same,Potency,[16],14.8 µM (active)
Nc1nc2c(c(=O)[nH]1)N(C=O)[C@H](CNc1ccc(C(=O)N[C@@H](CCC(=O)O)C(=O)O)cc1)CN2,Potency,[17],inactive
same,Potency,[18],inactive
same,Potency,[4],inactive
same,Potency,[6],inactive
same,Potency,[7],inactive
same,Potency,[8],inactive
same,Potency,[9],inactive
same,Potency,[10],inactive
same,Potency,[11],inactive
same,Potency,[12],inactive
same,Potency,[13],inactive
same,Potency,[16],inactive
O=[N+]([O-])c1cn2c(n1)OC[C@@H](OCc1ccc(OC(F)(F)F)cc1)C2,Potency,[15],inactive
same,Potency,[17],inactive
same,Potency,[18],inactive
same,Potency,[4],inactive
same,Potency,[5],18.7 µM (active)
same,Potency,[6],inactive
same,Potency,[7],inactive
same,Potency,[10],inactive
same,Potency,[12],inactive
same,Potency,[13],inactive
COc1cc2c(cc1O)CCC1C2CC[C@@]2(C)C1CC[C@@H]2O (stereo partly drawn),Potency,[17],2.09 µM (active)
same,Potency,[3],0.469 µM (active)
same,Potency,[18],1.18 µM (active)
same,Potency,[4],5.26 µM (active)
same,Potency,[19],0.833 µM (active)
same,Potency,[5],13.2 µM (active)
same,Potency,[6],0.469 µM (active)
same,Potency,[8],2.64 µM (active)
same,Potency,[14],0.935 µM (active)
same,Potency,[9],3.72 µM (active)
same,Potency,[12],3.72 µM (active)
same,Potency,[13],0.743 µM (active)
same,Potency,[16],0.935 µM (active)
Cc1cc(-c2nnc3n2CCCCC3)c(C)n1-c1ccccc1,Potency,[15],inactive
same,Potency,[1],inactive
same,Potency,[18],23.5 µM (active)
same,Potency,[5],inactive
same,Potency,[7],inactive
same,Potency,[8],inactive
same,Potency,[14],inactive
same,Potency,[9],inactive
same,Potency,[12],inactive
same,Potency,[13],inactive
CCCCOc1ccc(C(=O)Nc2ccc(F)cc2F)cc1,Potency,[15],inactive
same,Potency,[2],inactive
same,Potency,[3],0.105 µM (active)
same,Potency,[18],inactive
same,Potency,[4],inactive
same,Potency,[6],inactive
same,Potency,[7],inactive
same,Potency,[8],7.43 µM (active)
same,Potency,[9],inactive
same,Potency,[10],inactive
same,Potency,[11],inactive
same,Potency,[13],inactive
same,Potency,[16],inactive
O=C(O)c1ccc(Nc2ncc3c(n2)-c2ccc(Cl)cc2C(c2c(F)cccc2F)=NC3)cc1,Potency,[3],0.209 µM (active)
same,Potency,[5],20.9 µM (active)
same,Potency,[6],0.662 µM (active)
same,Potency,[7],0.418 µM (active)
same,Potency,[8],5.9 µM (active)
same,Potency,[14],1.66 µM (active)
same,Potency,[10],16.6 µM (active)
same,Potency,[11],14.8 µM (active)
same,Potency,[13],0.132 µM (active)
